Data on 14 molecules can be found in PubChem BioAssay (NCI).

This is part of a sample that, as a whole, favours compounds with a hit. Of some 79,000 tested, about 15% had one in any assay. Unmarked numbers belong to inactive results. The source made the active and inactive calls. Rule as the data show it: active = growth inhibition above about 70%; inactive = the rest.

The test is described as follows: NCI Yeast Anticancer Drug Screen. Data for the mlh1 rad18 strain (AID 175). The conditions noted are these: S. cerevisiae mlh1 rad18 strain growth inhibition, stronger effect = higher value. The procedure: Growth inhibition of yeast strains with defined genetic alterations is measured as a screen for potential anti-cancer activity. Selected strains with alterations in DNA damage repair or cell cycle control were exposed to compounds and growth inhibition was measured relative to vehicle treated controls. The strain used in this assay is mlh1 rad18

Setting [1] is: at 5.0 µM (retest, dose inferred, filed as 0.5).
The mark [2] stands for this setting: at 50.0 µM (retest, dose inferred, filed as 5.0).

Turning to `O=C(O)c1cc(Br)ccc1OCc1ccc(Cl)cc1`, the growth inhibition was -8% under setting [1], 12% under setting [2] and 52.9% (at 50.0 µM).

In the case of `C/C(=N\NC(=S)NC(C)(C)C)c1ccccn1`, the growth inhibition is 38% under setting [1], 98% (active) under setting [2] and 91.2% (active) (at 50.0 µM).

As to `COc1ccc(C(C)c2cc3c(cc2O)OCO3)cc1` (configuration not stated), the growth inhibition is, setting by setting: under setting [1], 7%; under setting [2], 97% (active); (at 50.0 µM) 98% (active).

In the case of `OC(CCN1CCOCC1)C1c2ccccc2Cc2ccccc21` (configuration not stated), the growth inhibition runs as follows: under setting [1], 9%; under setting [2], 81% (active); (at 50.0 µM) 23.4%.

As to `O=C1N(Cc2ccccc2)CC1(c1ccccc1)C1CCCCC1O` (configuration not stated), the growth inhibition under setting [1] is -2%, the growth inhibition under setting [2] was 93% (active) and the growth inhibition (at 50.0 µM) was 4.1%.

As to `CC(C)C[NH-].CC(C)C[NH-].[Cl][Pt+2]([Cl])([Cl])[Cl]`, the growth inhibition runs as follows: under setting [1], 66%; under setting [2], 98% (active); (at 50.0 µM) 87.8% (active).

Regarding `CCCC(=O)OCc1cc(=O)n(C)c2c3c4c(cc12)c(C)cc(=O)n4CO3`, the growth inhibition under setting [1] is 83% (active), the growth inhibition under setting [2] was 99% (active) and the growth inhibition (at 50.0 µM) is 22.4%.

Consider `C=CS(=O)(=O)c1ccc(C)cc1`, for which the growth inhibition is, setting by setting: under setting [1], 6%; under setting [2], 87% (active); (at 50.0 µM) 88.5% (active).

With `O=c1oc2ccccc2c(O)c1/C=N/C(=S)Nc1ccccc1`, the growth inhibition under setting [1] was 9%, the growth inhibition under setting [2] is 97% (active) and the growth inhibition (at 50.0 µM) is 76% (active).

As for `O=C1/C(=C/c2ccc(Cl)c(Cl)c2)CN(C(=O)CCN2CCOCC2)C/C1=C\c1ccc(Cl)c(Cl)c1`, the growth inhibition under setting [1] is 99% (active), the growth inhibition under setting [2] is 88% (active) and the growth inhibition (at 50.0 µM) was 87.5% (active).

Turning to `Fc1ccc(NC(=S)SCc2ccc(Cl)c(Cl)c2)cc1`, the growth inhibition reads like this: under setting [1], 0%; under setting [2], 94% (active); (at 50.0 µM) 98.8% (active).

Take `COc1ccc2cc(CNCCCCCCCCNCc3ccc4cc(OC)ccc4c3)ccc2c1`: the growth inhibition under setting [1] is 31%, the growth inhibition under setting [2] was 99% (active) and the growth inhibition (at 50.0 µM) is 97.2% (active).

On to `Nc1ccc2c(c1)CCc1ccccc1-2`, for which the growth inhibition is, setting by setting: under setting [1], 2%; under setting [2], 45%; (at 50.0 µM) 86.5% (active).

As for `CC[N+]1(C)CCC(O)(c2ccc(Cl)c(Cl)c2)C(C(=O)c2ccc(Cl)c(Cl)c2)C1` (configuration not stated), the growth inhibition was 7% under setting [1], 100% (active) under setting [2] and 99.6% (active) (at 50.0 µM).
